Assay results as given in PubChem BioAssay (Tox21).
Values joined by “and” are separate entries in the source; they are usually repeats but may differ in a detail not shown here. Equal values may be shown once. Inconclusive results are not listed. Entries that show only a call come without a potency. Values without a mark were called inactive. Active and inactive are the calls of the source. The call rests on the fitted dose curve; in most records, active means well fitted cell-killing curve with a large enough effect in the repeat runs; inconclusive means weak or mixed curves, or effect the other way; inactive means flat fitted curve, though single readings scatter.

Key:
[1] = cAMP Responsive Elements (CRE) small molecule antagonists, cell-based qHTS assay: qHTS cell viability counter screen (AID 2060913); further: nearly all actives have a fitted effect of over 40% in size
Procedure, shortened: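 Steps: cells plated and held 18 hrs at 37 C/5% CO2; compounds and NKH477 (0.25 uM final) added; 3 hrs incubation; reporter substrate read; CellTiter-Glo added to measure cytotoxicity by luminescence.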

[2] = cAMP Responsive Elements (CRE) small molecule agonists, cell-based qHTS assay: qHTS cell viability counter screen (AID 2060914);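 further: viability read after 3 h of compound exposure; nearly all actives have a fitted effect of over 50% in size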
Procedure, shortened: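 HEK 293T CRE-bla; DMEM + 10% dialyzed FBS, 25 mM HEPES; 18 h pre-incubation; compound 3 h, 37 °C/5% CO2; CellTiter-Glo added after reporter read; luminescence after 30 min RT.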
Potency means the concentration at half of the fitted maximal effect.

Nc1cc(C(=O)O)c(O)c(S(=O)(=O)O)c1
Potency [1]: inactive | Potency [2]: inactive

Cc1ccc2c(c1)c1c3n2CCNC3CCC1 (stereo not drawn)
Potency [1]: inactive | Potency [2]: inactive

OCCN(CCO)c1cccc(Cl)c1
Potency [1]: inactive | Potency [2]: inactive

CS(C)(=O)=O
Potency [1]: inactive | Potency [2]: inactive

CCC(=O)c1cccc(Cl)c1
Potency [1]: inactive | Potency [2]: inactive

CCCCCCCCCCCCCC[N+](C)(C)Cc1ccccc1
Potency [1]: 55.3 µM (active) and 26.6 µM (active) and 15.8 mM (active) | Potency [2]: 22 µM (active) and 11.9 µM (active)

Cc1oncc1C(=O)Nc1ccc(C(F)(F)F)cc1
Potency [1]: inactive | Potency [2]: inactive

Nc1c(CC(=O)O)cccc1C(=O)c1ccc(Br)cc1
Potency [1]: inactive | Potency [2]: inactive

CCCCCCCCCC(=O)N(C)C
Potency [1]: inactive | Potency [2]: inactive

CCCCCCOC(=O)CCCCC
Potency [1]: inactive | Potency [2]: inactive

O=Cc1c2ccccc2c(Cl)c2ccccc12
Potency [1]: inactive | Potency [2]: inactive

CCN(CC)CC
Potency [1]: inactive | Potency [2]: inactive

COCC(C)N (stereo not drawn)
Potency [1]: inactive | Potency [2]: inactive

Cc1cccc([N+](=O)[O-])c1C(=O)O
Potency [1]: inactive | Potency [2]: inactive

C=C(C)c1cccc(C(=C)C)c1
Potency [1]: inactive | Potency [2]: inactive

C=CC(C)(CCC=C(C)C)OC(=O)/C=C/c1ccccc1 (stereo not drawn)
Potency [1]: inactive | Potency [2]: inactive

c1ccc2sc(SSc3nc4ccccc4s3)nc2c1
viability change, negative = cytotoxic [1]: 2.3% [at 18.9 µM] | activity change, negative = cytotoxicity [2]: -2.25% [at 18.9 µM]

CCCCc1ncc(/C=C(\Cc2cccs2)C(=O)O)n1Cc1ccc(C(=O)O)cc1
Potency [1]: inactive | Potency [2]: inactive

CCc1cc(C2=C(C(=O)O)N(c3ccccc3C(F)(F)F)S(=O)(=O)c3ccccc32)cc2c1OCO2
Potency [1]: inactive | Potency [2]: inactive

COc1ccnc(CS(=O)c2nc3ccc(OC(F)F)cc3[nH]2)c1OC (stereo not drawn)
Potency [1]: inactive | Potency [2]: inactive

CCOc1ccc(NC(C)=O)cc1
Potency [1]: inactive | Potency [2]: inactive

Cc1ccccc1C(=O)O
Potency [1]: inactive | Potency [2]: inactive

COc1cccc(OC)c1C(=O)O
Potency [1]: inactive | Potency [2]: inactive

Cc1cc(CCC(=O)OCCOCCOCCOC(=O)CCc2cc(C)c(O)c(C(C)(C)C)c2)cc(C(C)(C)C)c1O
Potency [1]: inactive | Potency [2]: inactive

SCCCCCCCCS
Potency [1]: inactive | Potency [2]: inactive

C1C2OC2C2C1C1CC2C2OC12 (stereo not drawn)
Potency [1]: inactive | Potency [2]: inactive

CCCCOCCOCCOCCO
Potency [1]: inactive | Potency [2]: inactive

CC(C)(CCl)c1ccccc1
Potency [1]: inactive | Potency [2]: inactive

N#Cc1ccc(CC(=O)c2cccc(C(F)(F)F)c2)cc1
Potency [1]: inactive | Potency [2]: inactive

C[C@H](CCC(=O)O)[C@H]1CC[C@H]2[C@@H]3C(=O)C[C@@H]4CC(=O)CC[C@]4(C)[C@H]3CC(=O)[C@]12C
Potency [1]: inactive | Potency [2]: inactive

CC(CO)CO
Potency [1]: inactive | Potency [2]: inactive

CCCCCCCCCCCCCCCCCO
viability change, negative = cytotoxic [1]: 0.838% [at 18.9 µM] | activity change, negative = cytotoxicity [2]: -1.37% [at 18.9 µM]

CC(=O)c1ccc2c(c1)[C@H](NC(=O)c1ccc(F)cc1)[C@@H](O)C(C)(C)O2
Potency [1]: inactive | Potency [2]: inactive

CN(C)CCC(c1ccccc1)c1ccccn1 (stereo not drawn)
Potency [1]: inactive | Potency [2]: inactive

Cc1ccc(NC(=O)N(C)C)cc1NC(=O)N(C)C
Potency [1]: inactive | Potency [2]: inactive

CC(C)(O)CCC(C)(C)O
Potency [1]: inactive | Potency [2]: inactive

O=[N+]([O-])c1ccc(/C=C/c2ccc([N+](=O)[O-])cc2S(=O)(=O)O)c(S(=O)(=O)O)c1
Potency [1]: inactive | Potency [2]: inactive

CCCCCCCC/C=C\CCCCCCCCO
Potency [1]: inactive | Potency [2]: inactive

C/C=C1\[C@H]2C=C(C)C[C@]1(N)c1ccc(=O)[nH]c1C2
Potency [1]: inactive | Potency [2]: inactive

C=CN1CCCCCC1=O
Potency [1]: inactive | Potency [2]: inactive

CSc1nc(NC2CC2)nc(NC(C)(C)C)n1
Potency [1]: inactive | Potency [2]: inactive

CCCCCCCCCCCCCCCCCC[N+](C)(C)C
Potency [1]: 54.6 µM (active) | Potency [2]: 61.3 µM (active)

CN1CCC(=C2c3ccccc3CC(=O)c3sccc32)CC1
Potency [1]: inactive | Potency [2]: inactive

Brc1ccc(Oc2ccc(Br)cc2)cc1
Potency [1]: inactive | Potency [2]: inactive

CCC1(c2cnc[nH]2)Cc2ccccc2C1
Potency [1]: inactive | Potency [2]: inactive

O=C(Oc1ccccc1C(=O)O)c1ccccc1O
Potency [1]: inactive | Potency [2]: inactive

CCN(CC)CCOc1ccc2c(c1)C(=O)c1cc(OCCN(CC)CC)ccc1-2
Potency [1]: inactive | Potency [2]: inactive

C=CC1CO1 (stereo not drawn)
Potency [1]: inactive | Potency [2]: inactive

CCc1cccc(CC)c1N
Potency [1]: inactive | Potency [2]: inactive

CC(C)COCC(CN(Cc1ccccc1)c1ccccc1)N1CCCC1 (stereo not drawn)
Potency [1]: 29.8 µM (active) | Potency [2]: inactive

CC(C)(C)c1cccc(C(C)(C)C)c1O
Potency [1]: inactive | Potency [2]: inactive

CCSC(=O)N(CC)CC
Potency [1]: inactive | Potency [2]: inactive

CN(C)c1ccc(O)c2c1C[C@H]1C[C@H]3[C@H](N(C)C)C(=O)C(C(N)=O)=C(O)[C@@]3(O)C(=O)C1=C2O
Potency [1]: inactive | Potency [2]: inactive

O=C1c2ccccc2C(=O)C1c1ccc2cc(S(=O)(=O)O)cc(S(=O)(=O)O)c2n1
Potency [1]: inactive | Potency [2]: inactive

CC(C)=CC=O
Potency [1]: inactive | Potency [2]: inactive

CCCCCCC(O)CCOC(C)=O (stereo not drawn)
Potency [1]: inactive | Potency [2]: inactive

O=C(O)Cc1cc(I)c(Oc2cc(I)c(O)c(I)c2)c(I)c1
Potency [1]: inactive | Potency [2]: inactive

N#Cc1nc(Cl)c(Cl)c(Cl)c1Cl
Potency [1]: inactive | Potency [2]: inactive

CCNc1ccccc1
Potency [1]: inactive | Potency [2]: inactive

CC(C)OC(=O)CCC(=O)OC(C)C
Potency [1]: inactive | Potency [2]: inactive

CCN(CC)CCCC(C)Nc1ccnc2cc(Cl)ccc12 (stereo not drawn)
viability change, negative = cytotoxic [1]: 4.94% [at 8.39 µM] and -2.8% [at 18.9 µM] | activity change, negative = cytotoxicity [2]: -0.2% [at 8.39 µM] and -0.0045% [at 18.9 µM]

O=C(CN1CCN(Cc2ccc3c(c2)OCO3)CC1)N1c2ccccc2Sc2ccccc21
Potency [1]: inactive | Potency [2]: inactive

C1CCC2(CCCCO2)OC1
Potency [1]: inactive | Potency [2]: inactive

C[C@H](CS)C(=O)N1CCC[C@H]1C(=O)O
Potency [1]: inactive | Potency [2]: inactive

Cc1cccc(N)n1
Potency [1]: inactive | Potency [2]: inactive

Cc1c[nH]c(=O)[nH]c1=O
Potency [1]: inactive | Potency [2]: inactive

Cc1cc(C)c(O)c(C)c1
Potency [1]: inactive | Potency [2]: inactive

C=CCCCCCCCCC(=O)OCC
Potency [1]: inactive | Potency [2]: inactive

O=C(OCCN1CCOCC1)c1cccnc1Nc1cccc(C(F)(F)F)c1
Potency [1]: inactive | Potency [2]: inactive

CC1=C(C)C(=O)C(C(CCCCCC(=O)O)c2ccccc2)=C(C)C1=O (stereo not drawn)
Potency [1]: inactive | Potency [2]: inactive

O=[N+]([O-])C1(Br)COCOC1
Potency [1]: inactive | Potency [2]: inactive

O=C(O)c1ccccc1C(c1ccc(O)cc1)c1ccc(O)cc1
Potency [1]: inactive | Potency [2]: inactive

O=C(O)CCCc1c[nH]c2ccccc12
Potency [1]: inactive | Potency [2]: inactive

CCCSS/C(CCO)=C(\C)N(C=O)Cc1cnc(C)nc1N
Potency [1]: inactive | Potency [2]: inactive

Oc1cc(O)c2c(c1)O[C@H](c1ccc(O)c(O)c1)[C@H](O)C2
Potency [1]: inactive | Potency [2]: inactive

Cc1ccc2ccccc2c1[N+](=O)[O-]
Potency [1]: inactive | Potency [2]: inactive

CCOC(=O)Nc1ccc(NCc2ccc(F)cc2)nc1N
Potency [1]: inactive | Potency [2]: inactive

CCCCCCCCCCCCSC#N
Potency [1]: inactive | Potency [2]: inactive

Oc1ccc(C2CNCCc3c2cc(O)c(O)c3Cl)cc1 (stereo not drawn)
Potency [1]: inactive | Potency [2]: inactive

O=[N+]([O-])c1ccc2nc[nH]c2c1
Potency [1]: inactive | Potency [2]: inactive

CCCCCCS
Potency [1]: inactive | Potency [2]: inactive

CCC=O
Potency [1]: inactive | Potency [2]: inactive

CC1=CCC(=O)O1
Potency [1]: inactive | Potency [2]: inactive

Cc1c(-c2ccc(O)cc2)n(Cc2ccc(OCCN3CCCCCC3)cc2)c2ccc(O)cc12
Potency [1]: inactive | Potency [2]: inactive

C=Cc1ccc(C)cc1
Potency [1]: inactive | Potency [2]: inactive

Cc1c(Cl)cccc1Nc1ccccc1C(=O)O
Potency [1]: inactive | Potency [2]: inactive

CCCCCCCCCCCCCCC(=O)NC(CO)CCCCCCCCCCCCCC (stereo not drawn)
Potency [1]: inactive | Potency [2]: inactive

COc1nc(N)nc2c1ncn2[C@@H]1O[C@H](CO)[C@@H](O)[C@@H]1O
Potency [1]: inactive | Potency [2]: inactive

O=C(O)c1ccccc1C(=O)O
Potency [1]: inactive | Potency [2]: inactive

NC12CC3CC(CC(C3)C1)C2
Potency [1]: inactive | Potency [2]: inactive

CCC(C)(C)C(=O)O[C@H]1C[C@@H](C)C=C2C=C[C@H](C)[C@H](CC[C@@H]3C[C@@H](O)CC(=O)O3)[C@H]21
Potency [1]: inactive | Potency [2]: inactive

COc1ccc(OC)cc1
Potency [1]: inactive | Potency [2]: inactive

COc1ccc(C(C)=O)cc1
Potency [1]: inactive | Potency [2]: inactive

CN(C)c1ccc(C(=N)c2ccc(N(C)C)cc2)cc1
Potency [1]: inactive | Potency [2]: inactive

Nc1nc(Cl)nc2c1ncn2[C@H]1C[C@H](O)[C@@H](CO)O1
Potency [1]: inactive | Potency [2]: inactive

C=C(C)C(=O)OCCCCCCOC(=O)C(=C)C
Potency [1]: inactive | Potency [2]: inactive

COc1ccc2cc1Oc1ccc(cc1)C[C@H]1c3c(cc4c(c3Oc3cc5c(cc3OC)CCN(C)[C@@H]5C2)OCO4)CCN1C
Potency [1]: inactive | Potency [2]: inactive

NC(=O)NC1NC(=O)NC1=O (stereo not drawn)
Potency [1]: inactive | Potency [2]: inactive

N#Cc1ccccc1C#N
Potency [1]: inactive | Potency [2]: inactive

CN(C1CCCCC1)S(=O)(=O)c1ccccc1N
Potency [1]: inactive | Potency [2]: inactive

CC(COc1ccccc1)NN (stereo not drawn)
Potency [1]: inactive | Potency [2]: inactive

CCO[Si](CCCS)(OCC)OCC
Potency [1]: inactive | Potency [2]: inactive

CCCCCCCCCCCCCCCCCCN(C)C
Potency [1]: inactive | Potency [2]: inactive

Nc1ccc2c(S(=O)(=O)O)cccc2c1S(=O)(=O)O
Potency [1]: inactive | Potency [2]: inactive

C=CC(=O)OCCCl
Potency [1]: inactive | Potency [2]: inactive

COc1ccccc1OCC1CNC(=O)O1 (stereo not drawn)
Potency [1]: inactive | Potency [2]: inactive

O=C(O)c1ccccc1-c1ccc(C(F)(F)F)cc1
Potency [1]: inactive | Potency [2]: inactive

O=C1NCCN1CCN1CCC(c2cn(-c3ccc(F)cc3)c3ccc(Cl)cc23)CC1
Potency [1]: 10.6 µM (active) | Potency [2]: inactive

O=Cc1ccc(F)cc1
Potency [1]: inactive | Potency [2]: inactive

NC(=O)c1ccccc1O
Potency [1]: inactive | Potency [2]: inactive

Oc1ccccc1Cc1ccccc1O
Potency [1]: inactive | Potency [2]: inactive

CCCCC(CC)COC(=O)COc1cc(Cl)c(Cl)cc1Cl (stereo not drawn)
Potency [1]: inactive | Potency [2]: inactive

COCCCC/C(=N\OCCN)c1ccc(C(F)(F)F)cc1
Potency [1]: inactive | Potency [2]: inactive

CCc1ccc2c(c1)C(=O)c1ccccc1C2=O
Potency [1]: inactive | Potency [2]: inactive
